± gives the standard deviation of the averaged measurements.
How the values were obtained:
[1] = test system: Molm13; assay: cell viability relative to DMSO control (bortezomib = 0%); higher = less growth inhibition; settings: 10 nM; 72 h
Method in brief: (§1)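 In duplicate runs, a library of 679 approved and investigational compounds in 384-well plates received acute myeloid leukemia cells at 1000 cells per well in 50 µL, with each compound at a single 10 nM dose for 72 h. CellTiter-Glo luminescence, read on an EnVision reader, served as the viability measure. Each plate was normalized by linear regression between DMSO-treated cells (100%) and positive-control-treated cells (0%).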

[2] = test system: Mv4-11; assay: as above; settings: 10 nM; 72 h
Method in brief: as §1

| SMILES | cell viability [1] [%] | cell viability [2] [%] |
| --- | --- | --- |
| CCc1cc2c(cc1N1CCC(N3CCOCC3)CC1)C(C)(C)c1[nH]c3cc(C#N)ccc3c1C2=O [Alectinib] | 102 ± 7.8 | 100 ± 2.9 |
| CCc1cnn2c(NCc3ccc[n+]([O-])c3)cc(N3CCCC[C@H]3CCO)nc12 | 93.2 ± 28 | 86.6 ± 15 |
| CCCS(=O)(=O)Nc1ccc(F)c(C(=O)c2c[nH]c3ncc(Cl)cc23)c1F | 104 ± 8.2 | 135 ± 12 |
